Results on 24 compounds are retold here after PubChem BioAssay (NCATS).

The target in experiment [1] is Cytochrome P450 3A4 (Homo sapiens) (UniProt P08684). Put plainly: qHTS Assay for Activators of Cytochrome P450 3A4 (AID 885). Also: nearly all actives have a fitted effect of over 65% in size. Summed up:
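Human CYP3A4 dealkylates Luciferin-PPXE to luciferin, which luciferase detection converts to light. Substrate was at its KM (25uM), buffer 200mM KPO4, reaction 60 min at RT.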

Experiment [2] can be described thus: qHTS assay for small molecule activators of the nuclear factor-kappa B (NF-kB) signaling pathway (AID 651749; active = well fitted activation curve with a large enough effect in the signal ratio; the % refers to the signal ratio; also: % of control where 0% means no effect). The following applies: NF-kB-bla ME-180 cells, beta-lactamase FRET ratio, 16 h; activation: stronger effect = higher value. The procedure, abridged:
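Human ME-180 cervical cells with an NF-kB-bla construct; compounds added via 23 nL pin transfer, DMSO as vehicle; incubation 16 hr. Reporter activity measured by FRET disruption.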

Experiment [3] has as its target Androgen receptor (Homo sapiens) (UniProt P10275). Kind of experiment: qHTS assay for small molecule agonists of androgen receptor signaling (AID 588515; active = well fitted curve in the direction sought with a large enough effect in the signal ratio, with a control signal flat; the % refers to the signal ratio; also: % is scaled to controls: 0 for no effect and ±100 for the full control effect). The following applies: AR-UAS-bla HEK293, beta-lactamase ratio, agonist 16 h; stronger effect = higher value. The procedure, abridged:
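Stimulation of an AR-responsive β-lactamase reporter in GripTite HEK293 cells was measured after 16 h compound exposure at 37 °C, via CCF4 fluorescence after 2 h RT. EC50 from Hill fits, normalized to R1881 at 30 nM.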

Experiment [4] shares this target. Kind of experiment: qHTS assay for small molecule antagonists of androgen receptor signaling (AID 588516; active = well fitted curve in the direction sought with a large enough effect in the signal ratio, with a control signal flat, not every such curve was filed as active; the % refers to the signal ratio; also: % is scaled to controls: 0 for no effect and ±100 for the full control effect). The procedure, abridged: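 Cells were plated and incubated 5 h, compounds added in titration, then R1881 (10 nM final) as agonist. After 16 h at 37 C, CCF4 substrate was loaded for 2 h at room temperature and fluorescence measured.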
Experiment [5] can be described thus: qHTS assay to identify small molecules that stimulate interleukin-8 (IL-8) secretion (AID 651758; active = well fitted activation curve with a large enough effect in the signal ratio; the % refers to the signal ratio; also: 0% is about no effect). Summed up:
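Quantitative HTS in THP-1 monocytic cells at 2000 cells per well, with 16 hrs compound incubation at 37 C. IL-8 in the medium was then quantified by HTRF immunoassay, read after 1-3 hrs at room temperature.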

The nature of experiment [6]: Confirmation and Secondary Assay for Modulators of Hemoglobin Beta Chain Splicing at IVS2 705 locus (AID 930).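 Also: HeLa cells stably expressing the EGFP-705 splicing reporter; % of control where 0% means no effect.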 Summed up:
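Restored EGFP fluorescence after 2-day compound exposure reports splicing correction in IVS2-705 EGFP reporter HeLa cells; positive control was 500 nM splice-blocking PNA oligo. Signal measured as well total peak GFP intensity (488 nm excitation).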

The nature of experiment [7]: AP1 Signaling Pathway (AID 357; active = well fitted curve in either direction with a large enough effect, not every such curve was filed as active;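 also: ME-180 reporter cells stimulated with EGF at its EC50 level; % is scaled to controls: 0 for no effect and ±100 for the full control effect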). Summed up: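 Read-out was the 460nm/530nm emission ratio (excitation 405nm) after CCF4 loading for 2.5 hours at room temperature. Cells carried an AP-1-driven beta-lactamase reporter, were stimulated with EC50 EGF plus compound for 5 hours, and AC50 values came from titrations.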
Experiment [8] deals with Cytochrome P450 1A2 (Homo sapiens) (UniProt P05177). Kind of experiment: p450-cyp1a2 (AID 410; calls by dose curve). The procedure, abridged: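 Luminescent demethylation readout: Luciferin-ME (100uM, equal to Km) turned over by 20nM CYP1A2 for 60 min at room temperature after NADPH regeneration addition, following 10 min compound preincubation. Normalization used 57 uM furafylline as full inhibition.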

Experiment [9] is described as follows: Stat Signaling Pathway (AID 446; active = well fitted curve in either direction with a large enough effect, not every such curve was filed as active;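 also: ME-180 cervical cancer cells given 40 pM IL-6 alongside compound; SIE-controlled beta-lactamase reporter measured as 460/530 nm FRET emission ratio; % is scaled to controls: 0 for no effect and ±100 for the full control effect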). Summed up: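 Normalization used AC90 stimulation (300 pM IL-6) and AC90 inhibition (125 nM pan-JAK inhibitor at 40 pM IL-6). The underlying signal is SIE-driven beta-lactamase in ME-180 cells after 5 h IL-6 exposure with compound.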
Experiment [10] concerns the target Glucocorticoid receptor (Homo sapiens) (UniProt P04150). Kind of experiment: GR-GFP Redistribution (AID 450;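 active = compounds whose dose series gives a full or clear partial fitted curve of increased nuclear translocation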; also: potency is read from the fitted curve at half-maximal effect). Particulars: U2OS GR-GFP nuclear translocation, laser cytometry, 2 h.
Experiment [11] shares this target. Put plainly: GR-EFC Redistribution (AID 451; calls by dose curve; also: potency is read from the fitted curve at half-maximal effect). Particulars: CHO-K1 GR-EFC translocation, beta-gal luminescence, 2 h. The procedure, abridged:
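CHO-K1 cells stably expressing nuclear-localized β-gal enzyme acceptor and GR fused C-terminally to the enzyme donor fragment; ligand-driven nuclear translocation restores β-gal by complementation. Compounds titrated up to 46 uM final, 2 h at 37 °C; luminescence read.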

Experiment [12] addresses 3',5'-cyclic-AMP phosphodiesterase 4B (Homo sapiens) (UniProt Q07343). Kind of experiment: qHTS Assay for Inhibitors of PDE-IV (AID 607; active = well fitted activation curve with a large enough effect in the main read-out, with a control signal flat, not every such curve was filed as active; also: % of control where 0% means no effect). Summed up: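 HEK293 ACTOne cells with CNG channel (1000/well), endogenous PDE4; membrane potential dye, compounds up to 22.9 uM final. Fluorescence Ex 535/Em 590; RO 20-1724 (100 uM final) as reference.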
Experiment [13] is described as follows: qHTS profiling for inhibitors of Plasmodium falciparum proliferation (AID 504749).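 Also: 0% = DMSO vehicle and full inhibition = artemisinin control; nearly all actives have a fitted effect of over 60% in size.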 The following applies: P. falciparum in erythrocytes, SYBR Green DNA, 72 h. Summed up:
(§1)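 Quantitative HTS: compounds pinned into medium, infected erythrocytes added (0.3% parasitemia, 2.5% hematocrit), 72 h culture at 37 C under 5% CO2. Saponin/Triton lysis with SYBR Green I, overnight RT, then fluorescence read.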

Experiment [14] has as its system CP201. Described as above. Particulars: P. falciparum in erythrocytes, SYBR Green DNA, 72 h; series mostly up to 28.7 µM. The procedure, abridged:
as §1

Experiment [15] has as its system CP286. The description is as above. The following applies: P. falciparum in erythrocytes, SYBR Green DNA, 72 h; series mostly up to 28.7 µM. The procedure, abridged:
as §1

Experiment [16] concerns PC49. The description is as above. The following applies: P. falciparum in erythrocytes, SYBR Green DNA, 72 h; series mostly up to 28.7 µM. The procedure, abridged:
as §1

Experiment [17] concerns TAB109. The experiment is described as above. Particulars: P. falciparum in erythrocytes, SYBR Green DNA, 72 h; series mostly up to 12.8 µM. The procedure, abridged:
as §1

The test system of experiment [18] is TAB113. The experiment is described as above. Particulars: P. falciparum in erythrocytes, SYBR Green DNA, 72 h; series mostly up to 28.7 µM. Summed up: as §1
In experiment [19] the target is Ubiquitin carboxyl-terminal hydrolase 1 (Homo sapiens) (UniProt O94782). Put plainly: Inhibitors of USP1/UAF1: Pilot qHTS (AID 504865). Also: nearly all actives have a fitted effect of over 35% in size. Also: potency is read from the fitted curve at half-maximal effect. Summed up: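 In 50mM HEPES pH 7.8 containing 0.5mM EDTA, 1mM TCEP, 0.1 mg/ml BSA and 0.01% Tween-20, 1nM USP1/UAF1 is exposed to compound for 15 min, then Ub-Rho (150nM final) is added and fluorescence is read over time.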
A short description of experiment [20]: NFAT Signaling Pathway (AID 444; active = well fitted curve in either direction with a large enough effect, not every such curve was filed as active). The following applies: Jurkat NFAT-bla M1, carbachol, beta-lactamase ratio, 5 h. Summed up: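 Jurkat cells carrying an NFAT-driven β-lactamase reporter and co-transfected muscarinic M1 receptor were treated with compound plus carbachol (1 uM final, an EC50 level) for 5 h at 37 °C. CCF4 loading followed for 1 h at RT; 460/530 nm ratio gave %activity.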

[21] abbreviates: at 12.8 µM (top of the series), parasite line A.

Several values for one entry are separate records, joined by “and”; a condition that tells them apart may be missing. Equal values may be shown once. Unmarked numbers belong to inactive results. Inconclusive results are not listed. Activity calls are given as the source filed them. Unless noted, calls follow the shape of the dose curve; as a rule, active = well fitted curve in the direction sought with a large enough effect; inconclusive = small, poorly fitted or top-dose-only effect, or another doubt; inactive = no such curve, though single readings can be large; an effect the other way counts as inactive or inconclusive.

Chain of Cytochrome P450 3A4 (Homo sapiens) (P08684 whole entry, looked up): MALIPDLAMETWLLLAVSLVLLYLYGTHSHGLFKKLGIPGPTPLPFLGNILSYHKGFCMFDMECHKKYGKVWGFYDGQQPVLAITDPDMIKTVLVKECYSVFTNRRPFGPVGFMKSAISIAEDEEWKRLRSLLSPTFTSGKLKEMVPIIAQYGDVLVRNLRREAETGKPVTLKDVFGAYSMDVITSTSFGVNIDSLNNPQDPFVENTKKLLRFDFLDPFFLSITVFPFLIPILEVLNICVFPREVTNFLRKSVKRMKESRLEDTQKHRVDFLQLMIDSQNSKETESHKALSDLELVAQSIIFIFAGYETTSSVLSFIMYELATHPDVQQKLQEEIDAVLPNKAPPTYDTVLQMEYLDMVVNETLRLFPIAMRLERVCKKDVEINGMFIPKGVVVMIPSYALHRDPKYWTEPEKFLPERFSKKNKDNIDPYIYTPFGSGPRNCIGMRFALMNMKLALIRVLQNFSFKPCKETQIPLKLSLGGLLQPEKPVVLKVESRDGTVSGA
Chain of 3',5'-cyclic-AMP phosphodiesterase 4B (Homo sapiens) (Q07343 whole entry, looked up): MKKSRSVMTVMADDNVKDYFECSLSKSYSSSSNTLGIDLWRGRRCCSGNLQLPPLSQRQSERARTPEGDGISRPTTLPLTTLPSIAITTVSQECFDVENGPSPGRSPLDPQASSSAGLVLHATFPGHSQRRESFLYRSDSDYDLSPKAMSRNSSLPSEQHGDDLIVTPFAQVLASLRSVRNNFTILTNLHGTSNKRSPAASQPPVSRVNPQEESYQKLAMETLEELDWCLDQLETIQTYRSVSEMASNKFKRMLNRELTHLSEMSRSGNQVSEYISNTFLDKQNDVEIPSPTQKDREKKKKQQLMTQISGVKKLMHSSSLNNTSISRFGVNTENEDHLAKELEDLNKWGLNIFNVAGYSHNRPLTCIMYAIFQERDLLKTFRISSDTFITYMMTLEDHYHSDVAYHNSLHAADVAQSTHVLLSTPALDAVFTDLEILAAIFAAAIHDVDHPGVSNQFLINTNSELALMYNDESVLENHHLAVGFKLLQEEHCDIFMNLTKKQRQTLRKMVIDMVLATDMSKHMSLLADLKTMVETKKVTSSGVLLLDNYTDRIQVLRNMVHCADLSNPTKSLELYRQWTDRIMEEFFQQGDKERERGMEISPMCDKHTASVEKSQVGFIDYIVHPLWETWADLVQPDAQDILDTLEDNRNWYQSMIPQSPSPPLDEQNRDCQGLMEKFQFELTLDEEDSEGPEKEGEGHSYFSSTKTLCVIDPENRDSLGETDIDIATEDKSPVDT
Chain of Glucocorticoid receptor (Homo sapiens) (P04150 whole entry, looked up): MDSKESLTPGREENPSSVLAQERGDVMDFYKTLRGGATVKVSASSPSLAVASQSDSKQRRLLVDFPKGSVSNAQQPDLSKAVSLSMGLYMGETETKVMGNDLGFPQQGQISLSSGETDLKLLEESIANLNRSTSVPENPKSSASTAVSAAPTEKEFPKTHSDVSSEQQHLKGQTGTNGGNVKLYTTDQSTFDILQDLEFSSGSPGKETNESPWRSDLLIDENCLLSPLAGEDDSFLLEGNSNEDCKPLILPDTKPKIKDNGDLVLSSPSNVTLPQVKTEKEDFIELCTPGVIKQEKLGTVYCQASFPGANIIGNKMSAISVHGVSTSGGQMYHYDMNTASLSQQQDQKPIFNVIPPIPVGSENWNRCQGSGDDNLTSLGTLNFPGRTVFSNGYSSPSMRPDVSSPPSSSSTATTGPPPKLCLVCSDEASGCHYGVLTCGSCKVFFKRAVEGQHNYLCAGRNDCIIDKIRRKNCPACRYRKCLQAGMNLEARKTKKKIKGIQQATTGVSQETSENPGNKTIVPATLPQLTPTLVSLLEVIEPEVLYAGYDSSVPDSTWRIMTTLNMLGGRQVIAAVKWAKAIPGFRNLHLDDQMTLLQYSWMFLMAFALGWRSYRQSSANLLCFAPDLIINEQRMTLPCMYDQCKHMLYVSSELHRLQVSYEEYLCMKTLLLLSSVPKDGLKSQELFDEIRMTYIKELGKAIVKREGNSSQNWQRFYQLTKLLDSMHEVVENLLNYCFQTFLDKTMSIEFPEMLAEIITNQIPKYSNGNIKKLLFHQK
Chain of Androgen receptor (Homo sapiens) (P10275 whole entry, looked up): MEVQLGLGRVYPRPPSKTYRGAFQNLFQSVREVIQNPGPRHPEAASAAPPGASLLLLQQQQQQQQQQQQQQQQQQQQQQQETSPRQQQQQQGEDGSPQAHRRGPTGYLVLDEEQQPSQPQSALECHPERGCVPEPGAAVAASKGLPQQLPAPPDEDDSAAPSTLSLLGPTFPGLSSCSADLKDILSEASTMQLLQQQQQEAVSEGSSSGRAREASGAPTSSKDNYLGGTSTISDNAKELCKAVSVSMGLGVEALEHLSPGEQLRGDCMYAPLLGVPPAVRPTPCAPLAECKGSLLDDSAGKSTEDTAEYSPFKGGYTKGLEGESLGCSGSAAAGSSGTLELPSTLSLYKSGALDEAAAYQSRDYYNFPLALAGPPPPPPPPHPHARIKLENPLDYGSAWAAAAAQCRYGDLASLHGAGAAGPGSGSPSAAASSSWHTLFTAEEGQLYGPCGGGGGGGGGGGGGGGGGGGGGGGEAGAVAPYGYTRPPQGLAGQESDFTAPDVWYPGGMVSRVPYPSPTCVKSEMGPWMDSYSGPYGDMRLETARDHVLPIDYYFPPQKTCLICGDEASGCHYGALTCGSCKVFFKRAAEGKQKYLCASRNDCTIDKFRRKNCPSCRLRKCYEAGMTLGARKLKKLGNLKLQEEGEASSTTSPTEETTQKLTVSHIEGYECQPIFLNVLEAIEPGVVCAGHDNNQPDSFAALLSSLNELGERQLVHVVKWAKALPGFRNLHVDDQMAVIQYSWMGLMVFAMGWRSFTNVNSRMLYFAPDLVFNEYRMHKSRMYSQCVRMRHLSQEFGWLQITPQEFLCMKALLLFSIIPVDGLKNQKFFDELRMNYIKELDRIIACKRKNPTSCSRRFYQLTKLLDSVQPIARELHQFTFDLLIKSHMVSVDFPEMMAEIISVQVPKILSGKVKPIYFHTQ
Chain of Ubiquitin carboxyl-terminal hydrolase 1 (Homo sapiens) (O94782 whole entry, looked up): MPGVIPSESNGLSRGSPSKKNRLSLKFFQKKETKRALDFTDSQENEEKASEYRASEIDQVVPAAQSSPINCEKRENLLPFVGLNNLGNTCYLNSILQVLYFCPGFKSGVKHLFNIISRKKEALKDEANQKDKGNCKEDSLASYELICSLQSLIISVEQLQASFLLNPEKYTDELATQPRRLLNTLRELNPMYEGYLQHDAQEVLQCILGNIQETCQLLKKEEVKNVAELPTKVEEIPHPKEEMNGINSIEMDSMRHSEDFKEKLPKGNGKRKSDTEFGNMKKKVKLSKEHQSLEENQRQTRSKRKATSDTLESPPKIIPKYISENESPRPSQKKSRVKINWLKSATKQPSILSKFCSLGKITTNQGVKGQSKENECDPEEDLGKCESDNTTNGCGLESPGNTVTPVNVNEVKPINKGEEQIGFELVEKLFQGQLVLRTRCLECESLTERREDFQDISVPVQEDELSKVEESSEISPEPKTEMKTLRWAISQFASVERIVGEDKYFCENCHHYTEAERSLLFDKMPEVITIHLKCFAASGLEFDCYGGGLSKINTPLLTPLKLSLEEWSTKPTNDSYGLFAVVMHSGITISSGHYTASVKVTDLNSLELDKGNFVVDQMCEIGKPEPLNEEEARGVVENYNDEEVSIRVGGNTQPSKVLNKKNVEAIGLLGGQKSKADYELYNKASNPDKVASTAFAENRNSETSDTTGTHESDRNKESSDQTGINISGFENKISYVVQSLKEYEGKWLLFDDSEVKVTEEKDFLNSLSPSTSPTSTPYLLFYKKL
Chain of Cytochrome P450 1A2 (Homo sapiens) (P05177 whole entry, looked up): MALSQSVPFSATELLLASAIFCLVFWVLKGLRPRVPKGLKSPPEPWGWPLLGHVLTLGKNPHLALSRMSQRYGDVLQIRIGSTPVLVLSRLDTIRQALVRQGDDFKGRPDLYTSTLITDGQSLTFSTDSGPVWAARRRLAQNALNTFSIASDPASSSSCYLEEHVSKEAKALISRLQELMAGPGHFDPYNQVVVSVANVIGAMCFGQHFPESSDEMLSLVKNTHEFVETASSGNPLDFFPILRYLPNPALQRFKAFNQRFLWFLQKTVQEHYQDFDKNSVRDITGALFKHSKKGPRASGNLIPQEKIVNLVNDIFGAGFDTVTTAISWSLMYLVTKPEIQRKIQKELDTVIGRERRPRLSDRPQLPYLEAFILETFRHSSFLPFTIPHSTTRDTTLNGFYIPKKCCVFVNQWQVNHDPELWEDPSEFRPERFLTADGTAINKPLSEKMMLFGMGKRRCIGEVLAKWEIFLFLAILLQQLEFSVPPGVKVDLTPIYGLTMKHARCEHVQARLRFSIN

In the case of `c1nc[nH]n1`, the Potency entry in experiment [1] is “inactive”. Besides, the activation in [2] is 0.14%.

`CCSC(=O)Cl`: the activation was 5.7% in experiment [3] and -1.04% in [2]. In addition, the Potency entry in [4] is “inactive”.

Turning to `CCN(CC)c1ccccc1`, the activation in experiment [3] was 12.2%. Further, the Potency entry in experiment [4] is “inactive”.

For `C[N+](C)(C)Cc1ccccc1`, the Potency entry in [5] was “inactive”.

Take `CCOP(=S)(OCC)Oc1ccc([N+](=O)[O-])cc1`: in [1], the Potency result is “inactive”.

Regarding `Clc1ccc2ccccc2c1`, the activation in experiment [3] is 11.2%. Moreover, the Potency entry in experiment [4] is “inactive”.

Consider `CCCCCCC(C)OC(=O)COc1ccc(Cl)cc1Cl` (centres undefined), for which the Potency entry in [6] is “inactive”.

As for `Cc1ccc([N+](=O)[O-])cc1C`, the Potency result in [5] is “inactive”.

In the case of `CC[C@]1(c2cccc(O)c2)CCCCN(C)C1`, the outcome in [7] and in [9] was inactive. Further, the Potency entry in experiment [8], in experiment [12], in experiment [14], in experiment [15], in experiment [16] and in experiment [17] was “inactive” throughout. Moreover, the Potency result in experiment [18] was “inactive”. The Potency in experiment [10] and in experiment [11] was more than 20.6 µM in each case. Besides, in experiment [13] (setting [21]), the activity, negative = inhibition was -7.81%.

For `CCCSC(=O)Cl`, the activation in experiment [2] is -0.498%. The Potency entry in experiment [5] is “inactive”.

As to `CCOc1ccc(N)cc1`, the Potency result in [5] is “inactive”.

Turning to `COc1cc2c3cc1Oc1c(OC)c(OC)cc4c1C(Cc1cccc(c1)Oc1ccc(c(O)c1)CC3N(C)CC2)N(C)CC4` (centres undefined), the Potency result in experiment [6] and in [19] was “inactive” each time.

Take `ClCBr`: the Potency entry in [5] is “inactive”.

For the compound `O=NN(CCO)CCO`, the activation in experiment [3] was 14%. Further, the Potency result in [4] was “inactive”.

Turning to `C[C@@]12CCC(Cl)C[C@H]1CCC1C2CC[C@]2(C)C(=O)CCC12` (some centres undefined), the Potency entry in experiment [6] and in [19] was “inactive” each time.

Regarding `CC(C)(C)OO`, the activation in experiment [3] is -8.84%; in experiment [2] it was -0.974% and 0.475%. Further, the Potency entry in experiment [4] and in [5] was “inactive” throughout.

Consider `ClC(Cl)=C(Cl)C(Cl)=C(Cl)Cl`, for which the Potency entry in experiment [5] is “inactive”.

For the compound `CCCCC/C=C\C/C=C\C/C=C\C/C=C\CCCC(=O)O`, the Potency result in [1] is “inactive”. The Potency in [19] was 50.1 µM (active).

In the case of `COc1ccc(N)cc1`, the Potency result in experiment [1] and in experiment [5] was “inactive” throughout.

For the compound `CCCCOCCOP(=O)(OCCOCCCC)OCCOCCCC`, the Potency entry in [1] was “inactive”.

`CCN(CC)C(=O)N[C@H]1C=C2c3cccc4[nH]cc(c34)C[C@@H]2N(C)C1`: the call in [7] and in experiment [9] was inactive. Moreover, the Potency in experiment [10] was more than 20.6 µM; in experiment [11], more than 20.6 µM; in experiment [19] it was 35.5 µM (active). Further, the Potency result in experiment [12] was “inactive”.

As for `C[C@H](NC(C)(C)C)C(=O)c1cccc(Cl)c1`, the result in experiment [7] and in [9] was inactive. Moreover, the Potency entry in [8], in experiment [12], in [19], in [14], in [15] and in experiment [16] was “inactive” in each case. The Potency result in [17] and in experiment [18] was “inactive” in each case. The activity change, negative = inhibition was -9.97% in [20] (at 17.2 µM (top of the series)) and -9.57% in experiment [20] (at 38 µM (top of the series)). Moreover, the Potency is > 46 µM and > 20.6 µM in experiment [10]; > 46 µM and > 20.6 µM in experiment [11]. The activity, negative = inhibition is 3.13% in experiment [13] (at 28.7 µM (top of the series), parasite line A) and 0.713% in experiment [13] (at 28.7 µM (top of the series), parasite line B).

Regarding `CCC[C@@](C)(COC(N)=O)COC(=O)NC(C)C`, the result in experiment [7] and in experiment [9] was inactive. Besides, the Potency entry in experiment [8], in experiment [12] and in experiment [19] was “inactive” in each case. The activity change, negative = inhibition in [20] (at 17.2 µM (top of the series)) was -5.77%; in experiment [20] (at 38 µM (top of the series)) it was -2.28%.

Take `CN(C)C(=O)Oc1cc(OC(=O)N(C)C)cc([C@@H](O)CNC(C)(C)C)c1`: the compound was called inactive in experiment [7] and in [9]. The Potency entry in experiment [8], in [12], in experiment [19], in experiment [14], in experiment [15] and in [16] was “inactive” throughout. Also, the Potency entry in experiment [17] and in experiment [18] was “inactive” each time. Further, the activity change, negative = inhibition in experiment [20] (at 17.2 µM (top of the series)) was -23.9%. Also, the Potency in experiment [10] and in experiment [11] was more than 20.6 µM throughout. Besides, the activity, negative = inhibition in experiment [13] (setting [21]) is 1.47%; in experiment [13] (at 12.8 µM (top of the series), parasite line B), -2.95%.
